Assay results as given in PubChem BioAssay.

Biological target: Epidermal growth factor receptor (Homo sapiens) (UniProt P00533)
Assay: EGFR binders on small-molecule microarrays, primary screen, biochemical, small-molecule microarray, 635 nm fluorescence (AID 1104);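 note: score merges 667 nm emission intensity with spot signal to noise over triplicate slides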
Details: EGFR binding, higher = more signal

Chain of Epidermal growth factor receptor (Homo sapiens) (P00533 whole entry, looked up): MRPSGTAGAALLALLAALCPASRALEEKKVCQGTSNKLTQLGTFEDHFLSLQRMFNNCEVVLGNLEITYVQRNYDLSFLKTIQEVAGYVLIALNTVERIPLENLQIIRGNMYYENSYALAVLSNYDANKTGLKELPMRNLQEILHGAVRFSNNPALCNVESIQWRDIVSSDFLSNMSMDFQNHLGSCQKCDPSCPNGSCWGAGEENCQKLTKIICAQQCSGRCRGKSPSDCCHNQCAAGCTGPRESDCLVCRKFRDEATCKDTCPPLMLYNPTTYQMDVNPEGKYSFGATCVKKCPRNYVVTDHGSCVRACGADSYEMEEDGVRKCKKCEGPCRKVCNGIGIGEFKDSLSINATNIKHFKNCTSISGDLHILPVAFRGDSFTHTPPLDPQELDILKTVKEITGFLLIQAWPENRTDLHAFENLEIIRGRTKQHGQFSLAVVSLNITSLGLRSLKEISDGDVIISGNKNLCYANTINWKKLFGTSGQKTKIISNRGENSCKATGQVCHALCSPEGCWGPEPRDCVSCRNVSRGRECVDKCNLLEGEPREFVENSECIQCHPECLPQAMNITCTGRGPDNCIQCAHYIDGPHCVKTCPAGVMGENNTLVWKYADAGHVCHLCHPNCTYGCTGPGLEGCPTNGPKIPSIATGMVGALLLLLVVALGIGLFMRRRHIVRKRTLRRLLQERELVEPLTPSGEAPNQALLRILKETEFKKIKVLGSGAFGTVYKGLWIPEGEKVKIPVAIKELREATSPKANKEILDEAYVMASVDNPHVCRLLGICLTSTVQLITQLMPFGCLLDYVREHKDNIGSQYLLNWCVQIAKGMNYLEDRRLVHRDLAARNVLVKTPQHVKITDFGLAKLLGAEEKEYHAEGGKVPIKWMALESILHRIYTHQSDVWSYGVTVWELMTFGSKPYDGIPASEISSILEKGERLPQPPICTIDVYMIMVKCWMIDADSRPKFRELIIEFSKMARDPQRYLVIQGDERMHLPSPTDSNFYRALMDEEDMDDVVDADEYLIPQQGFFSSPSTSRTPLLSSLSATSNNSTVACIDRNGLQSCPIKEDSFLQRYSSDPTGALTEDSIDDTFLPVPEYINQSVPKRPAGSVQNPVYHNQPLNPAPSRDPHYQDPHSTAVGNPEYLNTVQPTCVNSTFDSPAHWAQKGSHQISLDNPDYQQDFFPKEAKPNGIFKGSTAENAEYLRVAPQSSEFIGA

| Compound | composite z-score |
| --- | --- |
| [N-]=[N+]=Nc1ccccc1C[C@]1(C(=O)NCCN2CCOCC2)N=C(c2ccc(OCCCO)cc2)O[C@H]1c1ccccc1 | -0.117 |
| COC(=O)C[C@@H]1C[C@H](C)[C@]2(O1)C(=O)N(Cc1ccccc1)c1ccc(NC(C)=O)cc12 | 0.324 |
| Cc1ccc([C@H]2C(C(=O)O)=C[C@@H](C)N2S(=O)(=O)c2ccc(C)cc2)cc1 | -0.19 |
| O=C1O[C@H](c2ccccc2)[C@H](c2ccccc2)N2[C@H]1[C@@H](C(=O)O)[C@]1(C(=O)Nc3ccc(C#CC4=CCCCC4)cc31)[C@H]2c1ccc(OCCO)cc1 | 0.58 |
| C=CC(=C)C1=CCO[C@@H]1[C@H]1CCCN1S(=O)(=O)c1ccccc1[N+](=O)[O-] | 0.578 |
| CCC(CC)C(O)C1C=CC2C(=O)N(c3ccccc3)C(=O)C2N1Nc1ccc(C#N)cc1 (stereo unspecified) | 0.231 |
| CC(C)N1C(=O)c2ccccc2[C@@H](C(=O)NCCCN(C)C)[C@@H]1c1ccc(CO)cc1 | -0.568 |
| COC(=O)[C@@]1(Cc2ccc(F)cc2)[C@H]2c3cc(C(=O)N4CCCC4)n(Cc4cccc5ccccc45)c3C[C@H]2CN1C(=O)c1ccccc1 | 0.329 |
| CCOC(=O)[C@H]1C/C=C/C[C@H](C(=O)OCC)C(=O)O[C@H]2[C@@H](OC)O[C@H](CO)[C@@H](OC(=O)Nc3ccc4c(c3)OCO4)[C@@H]2OC1=O | -0.407 |
| COCC(=C=CC[C@@H](O)c1ccc(CO)o1)CCO | 0.614 |
| Cc1cc(C)c(C(O)C2C=CC3C(=O)N(c4ccccc4)C(=O)C3N2Nc2ccc(C#N)cc2)c(C)c1 (stereo unspecified) | 0.283 |
| COc1ccc(C#Cc2ccc3c(c2)[C@]2(C(=O)N3)[C@H](c3ccc(O)cc3)N3[C@H](c4ccccc4)[C@H](c4ccccc4)OC(=O)[C@H]3[C@@H]2C(=O)N2CCCCCCC2)cc1 | 1.18 |
| O=C1C2C=CC(C(O)c3ccc(F)cc3)N(Nc3ccccc3)C2C(=O)N1c1ccccc1 (stereo unspecified) | -0.296 |
| COc1cc2c(cc1OC)CN(C(=O)[C@@H]1[C@H]3C(=O)O[C@H](c4ccccc4)[C@H](c4ccccc4)N3[C@H](c3ccccc3OCCO)[C@@]13C(=O)Nc1ccc(C#CCNC(N)=O)cc13)CC2 | 0.245 |
| Cc1ccc(F)cc1S(=O)(=O)N[C@@H]1CCN(Cc2ccc(-c3ccccc3)cc2)C1 | 0.156 |

Biological target: Follistatin-related protein 3 (Homo sapiens) (UniProt O95633)
Sequence (O95633 whole entry, looked up): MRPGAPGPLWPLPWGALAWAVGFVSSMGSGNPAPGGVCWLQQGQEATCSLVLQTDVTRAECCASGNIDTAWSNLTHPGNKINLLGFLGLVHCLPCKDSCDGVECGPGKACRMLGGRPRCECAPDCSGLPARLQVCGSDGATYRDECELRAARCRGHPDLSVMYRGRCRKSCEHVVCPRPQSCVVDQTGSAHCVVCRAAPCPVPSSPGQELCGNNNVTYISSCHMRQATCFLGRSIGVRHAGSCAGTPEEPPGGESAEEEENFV
Assay: FSTL3 binders on small-molecule microarrays, primary screen, biochemical, small-molecule microarray, 635 nm fluorescence (AID 1105);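 note: score merges emission near 667 nm and signal to noise per printed spot across three slides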
Details: FSTL3 binding, higher = more signal

| Compound | composite z-score |
| --- | --- |
| CCOC(=O)C[C@H]1[C@H](OC(=O)c2ccc(-c3ccccc3)cc2)[C@@H](NC(=O)Cc2ccc(OC)cc2)c2cc(OCCCO)ccc2N1C(=O)c1ccc2ccccc2n1 | 0.367 |
| C=CC[C@@]1(C(=O)NCC(O)CO)N=C(c2ccc(OCCCO)cc2)O[C@@H]1c1ccccc1N=[N+]=[N-] (stereo partly specified) | 0.326 |
| CCCCC=C[C@@H](NC(=O)c1ccco1)c1ccccc1 | 0.296 |
| CC(C)(C)OC(=O)CC[C@@]1(C(=O)NCCN2CCOCC2)N=C(c2ccc(OCCCO)cc2)O[C@@H]1c1ccccc1 | 1.05 |
| CC(C)(C)N1CC=CC23O[C@@H]4C=CCOC(=O)[C@@H]4[C@H]2C(=O)N(CCCCCO)[C@@H]3C1=O (stereo partly specified) | -1.67 |
| COc1ccc(C(O)C2C=CC3C(=O)N(c4ccccc4)C(=O)C3N2Nc2ccc([N+](=O)[O-])cc2)cc1OCc1ccccc1 (stereo unspecified) | 0.763 |
| CN(C)C(=O)[C@]1(CCC(=O)OC(C)(C)C)N=C(c2ccc(OCCCO)cc2)O[C@@H]1c1ccccc1N=[N+]=[N-] | 0.644 |
| O=C1OCC=C[C@H]2OC34C=CCN(c5ccc6ccccc6c5)C(=O)[C@H]3N(CCCO)C(=O)[C@@H]4[C@@H]12 (stereo partly specified) | -0.699 |
| COC(=O)c1c(CC[C@@H](CO)NC(=O)N[C@@H](Cc2ccccc2)Cn2cc(C3(O)CCCCC3)nn2)oc(C(C)=O)c1C(=O)OC | 0.873 |
| C=CCOC(=O)[C@H]1[C@@H]2C(=O)O[C@@H](c3ccccc3)[C@@H](c3ccccc3)N2[C@@H](c2ccc(OCCOC(=O)[C@@H]3C[C@@H]4C(=O)NCC(=O)N4[C@@H]3c3ccc(O)cc3)cc2)[C@]12C(=O)Nc1ccccc12 | 1.34 |
| [N-]=[N+]=NCc1ccccc1[C@H]1OC(c2ccc(OCCCO)cc2)=N[C@@]1(CCS(=O)(=O)c1ccccc1)C(=O)N1CCOCC1 | 1.13 |
| N[C@@H](Cc1ccccc1)Cn1cc(-c2ccccc2)nn1 | 0.0589 |
| CC(C)CNC(=O)[C@@]1(c2ccc([N+](=O)[O-])cc2)CC(=O)N(CC23CC4CC(CC(C4)C2)C3)[C@@H]1c1ccc(CO)cc1I | 1.08 |
| O=C(CCN1CCOCC1)c1cccc(O)c1 | 1.49 |
| COC(=O)C(CC#Cc1ccc2c(c1)[C@]1(C(=O)N2)[C@H](c2ccc(OCCO)cc2)N2[C@H](c3ccccc3)[C@H](c3ccccc3)OC(=O)[C@H]2[C@@H]1C(=O)NC[C@H](O)c1ccccc1)C(=O)OC | 0.617 |
| C#CCN(C(/C=C/c1ccccc1)CO)C(C(=O)O)c1ccccc1 (stereo unspecified) | -0.435 |
| COc1ccc(C(=O)Nc2cccc(CN3C(=O)[C@@]4(O[C@@H](CCn5cc(CCO)nn5)[C@H]([Si](C)(C)c5ccc(OC)cc5)[C@H]4C)c4ccccc43)c2)cc1 | 1.38 |
| O=C(CS)NCCCCCCNC(=O)[C@@H]1C[C@@H]2C(=O)N3CCC[C@H]3C(=O)N2[C@@H]1c1ccc(O)cc1 | -0.32 |

| Compound | composite z-score |
| --- | --- |
| CCCNC(=O)[C@@]1(c2ccc([N+](=O)[O-])cc2)CC(=O)N(CC23CC4CC(CC(C4)C2)C3)[C@@H]1c1ccc(CO)cc1 | 1.34 |
| CC(C)c1ccc(NN2C(C(O)c3c(F)cccc3Cl)C=CC3C(=O)N(c4ccccc4)C(=O)C32)cc1 (stereo unspecified) | 0.766 |
| COc1ccc([Si](C)(C)[C@@H]2[C@@H](CCn3cc([C@H](O)c4ccccc4)nn3)O[C@]3(C(=O)N(Cc4ccc(N5C(=O)c6cccc7cccc5c67)cc4)c4ccccc43)[C@H]2C)cc1 | -0.586 |
| [N-]=[N+]=Nc1ccccc1C[C@]1(C(=O)NCCN2CCOCC2)N=C(c2ccc(OCCCO)cc2)O[C@H]1c1ccccc1 | -0.391 |
| COC(=O)C[C@@H]1C[C@H](C)[C@]2(O1)C(=O)N(Cc1ccccc1)c1ccc(NC(C)=O)cc12 | 0.389 |
| Cc1ccc([C@H]2C(C(=O)O)=C[C@@H](C)N2S(=O)(=O)c2ccc(C)cc2)cc1 | -0.525 |
| O=C1O[C@H](c2ccccc2)[C@H](c2ccccc2)N2[C@H]1[C@@H](C(=O)O)[C@]1(C(=O)Nc3ccc(C#CC4=CCCCC4)cc31)[C@H]2c1ccc(OCCO)cc1 | 1.42 |
| C=CC(=C)C1=CCO[C@@H]1[C@H]1CCCN1S(=O)(=O)c1ccccc1[N+](=O)[O-] | 1.31 |
| CCC(CC)C(O)C1C=CC2C(=O)N(c3ccccc3)C(=O)C2N1Nc1ccc(C#N)cc1 (stereo unspecified) | 0.78 |
| CC(C)N1C(=O)c2ccccc2[C@@H](C(=O)NCCCN(C)C)[C@@H]1c1ccc(CO)cc1 | -0.85 |
| COC(=O)[C@@]1(Cc2ccc(F)cc2)[C@H]2c3cc(C(=O)N4CCCC4)n(Cc4cccc5ccccc45)c3C[C@H]2CN1C(=O)c1ccccc1 | 0.286 |
| CCOC(=O)[C@H]1C/C=C/C[C@H](C(=O)OCC)C(=O)O[C@H]2[C@@H](OC)O[C@H](CO)[C@@H](OC(=O)Nc3ccc4c(c3)OCO4)[C@@H]2OC1=O | 0.294 |
| COCC(=C=CC[C@@H](O)c1ccc(CO)o1)CCO | 0.574 |
| Cc1cc(C)c(C(O)C2C=CC3C(=O)N(c4ccccc4)C(=O)C3N2Nc2ccc(C#N)cc2)c(C)c1 (stereo unspecified) | 1.22 |
| COc1ccc(C#Cc2ccc3c(c2)[C@]2(C(=O)N3)[C@H](c3ccc(O)cc3)N3[C@H](c4ccccc4)[C@H](c4ccccc4)OC(=O)[C@H]3[C@@H]2C(=O)N2CCCCCCC2)cc1 | 1.61 |
| O=C1C2C=CC(C(O)c3ccc(F)cc3)N(Nc3ccccc3)C2C(=O)N1c1ccccc1 (stereo unspecified) | -0.216 |
| COc1cc2c(cc1OC)CN(C(=O)[C@@H]1[C@H]3C(=O)O[C@H](c4ccccc4)[C@H](c4ccccc4)N3[C@H](c3ccccc3OCCO)[C@@]13C(=O)Nc1ccc(C#CCNC(N)=O)cc13)CC2 | 0.445 |
| Cc1ccc(F)cc1S(=O)(=O)N[C@@H]1CCN(Cc2ccc(-c3ccccc3)cc2)C1 | 0.239 |
